# High-throughput results: PubChem, National Center for Advancing Translational Sciences (NCATS)
# RXFP1 antag = antagonists of human relaxin receptor RXFP1. Q9HBX9. HEK293-RXFP1, relaxin-stimulated cAMP HTRF, 30 min; stronger effect = lower value. activity change, negative = inhibition, % at 57.5 µM. 350,000 compounds, 0.59% hits. AID 1259400;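 active means activity change of -60% or lower, but not beyond a set lower limit; inconclusive means change between -60% and -40%, or beyond the set limit; inactive means change above -40%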
# ClpP mod = qHTS Assay for Activators of ClpP; purified B. subtilis ClpP, FRET peptide cleavage, 20 min; Potency, µM (highest dose often 57.5 µM); 340,000 compounds, 1.9% hits; ATP-dependent Clp protease proteolytic subunit (Bacillus subtilis (strain 168)), P80244; active means well fitted falling curve with a large enough effect; inconclusive means small, poorly fitted or top-dose-only effect; inactive means no such curve, though single readings can be large or run the other way; further: the source files actives as falling curves though it sought activators and does not explain the sign; nearly all actives have a fitted effect of over 65% in size
# Target sequence (P80244 whole entry, looked up): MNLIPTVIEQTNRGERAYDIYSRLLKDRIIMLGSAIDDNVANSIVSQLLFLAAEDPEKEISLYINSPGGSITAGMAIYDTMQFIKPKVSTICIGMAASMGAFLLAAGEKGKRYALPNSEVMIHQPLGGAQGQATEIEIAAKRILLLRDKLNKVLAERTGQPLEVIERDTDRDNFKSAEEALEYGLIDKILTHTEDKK
#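 Purified B. subtilis ClpP, 10 microg/mL final in Tris/HCl pH8 with KCl, BSA, glycerol and Tween-20, cleaved an Abz/nitrotyrosine-quenched decapeptide. Fluorescence (ex 320, em 430) was read at 0 and 20 min at room temperature. Delta was normalized to 5.8 microM ADEP and DMSO/no-enzyme controls.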
# gsp antag = gsp mutant antagonism; 340,000 compounds, 0.4% hits; Potency, µM (highest dose often 76.9 µM), most hits filed as inhibitors; gsp-mutant cells, cAMP HTRF, 30 min; calls by dose curve; cell line not stated here;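 further: intracellular cAMP measured with PDE inhibitor Ro 20-1724 present during compound exposure; nearly all actives have a fitted effect of over 65% in size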
#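 Cells in G418 medium, seeded 16-24 h, 37C; buffer exchange to DPBS + 1 mM CaCl2, 0.5 mM MgCl2, 0.05% BSA; cpds in DMSO + […] (300 uM stock), 30 min 37C; HTRF cAMP detection.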
# gsp ag = activates gsp, the McCune-Albright syndrome mutation | gsp mutant cells, cAMP HTRF, 30 min | Potency, µM (titrated, usually from 76.9 µM), most hits filed as activators | 340,000 compounds, 0.13% hits; active means well fitted activation curve with a large enough effect; inconclusive means small, poorly fitted or top-dose-only effect, or another doubt; inactive means no such curve, though single readings can be large or run the other way; cell line not stated here;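 further: phosphodiesterase inhibitor Ro 20-1724 added with compounds to block cAMP breakdown; nearly all actives have a fitted effect of over 60% in size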
#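 Cells stably selected in G418 were plated at 2000/well, grown 16-24 hr, then given compounds in DMSO with the PDE inhibitor […] (300 uM solution added) for 30 min at 37C; cAMP was read by HTRF.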
# pAkt inh = blocks phosphorylation of Akt. AID 651550. activity change, % for hits at 50 µM. Neuro2A IGF-stimulated pAkt S473 HTRF, 20 min; stronger effect = lower value. 360,000 compounds, 0.32% hits; in the data active means activity change below about -80%; inconclusive means mostly about -51% to -80%
#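 Neuro2A cells in DMEM with 0.5% FBS, overnight at 37 deg C, given compound at single 50 µM final, then IGF (6 nM final) for 20 min at 37 deg C. Lysed; phospho-Akt Ser473 by HTRF after 24 h, 665/615 ratio.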
# RXFP1 ag = agonists of human relaxin receptor RXFP1; 370,000 compounds, 0.3% hits; HEK293T-RXFP1 cAMP TR-FRET, 30 min; response scale: percent of porcine relaxin response, buffer zero; AID 2676; Potency, µM (doses to about 57.5 µM), usual class: activators; Q9HBX9; active means well fitted activation curve with a large enough effect; inconclusive means small, poorly fitted or top-dose-only effect; further: nearly all actives have a fitted effect of over 60% in size
#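 cAMP rise read by TR-FRET after 30 min, 37C compound exposure (up to 58 uM) in RXFP1-transfected HEK293 cells with Ro 20174 present. EC50 from Hill-equation fits, with 29 nM porcine relaxin as 100% and buffer as basal.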
# A number is an active result; 0 = inactive; ? = inconclusive; - = no result given; [ ] = dose if it differs, or a comment. Most compounds without a hit are left out; they make up all but 2.7% or so of the library.
SMILES,RXFP1 antag,ClpP mod,gsp antag,gsp ag,pAkt inh,RXFP1 ag
COc1ccc2c(c1)c(=O)c(S(=O)(=O)c1ccc(F)cc1)cn2Cc1ccccc1Cl,0,?,-,-,-,0
COC(=O)Nc1cccn(Cc2c(Cl)cccc2Cl)c1=O,0,?,0,0,0,0
CC(=O)N1CC=C2C(C#N)=C(N)C(C#N)(C#N)[C@H](c3ccoc3)[C@H]2C1,0,0,0,0,0,0
CC(=O)N[C@@H](Cc1c[nH]c2ccccc12)C(=O)NCc1ccccc1,0,-,0,0,0,0
CCOC(=O)c1c(C)oc2ncnc(Nc3cc(C)cc(C)c3)c12,0,0,-,-,-,0
COC(=O)c1ccc2nc(C3CCCCC3)c(Cc3cccc(Cl)c3)n2c1,-,0,-,-,0,-
CCOc1ccccc1Cn1c(=O)sc2ccccc21,-87,-,?,0[15.4 µM],0,0
C1=C/C(=C2/C=Cc3ccccc32)c2ccccc2N1,-,0,-,-,-,-
COc1cccc(CC(NC(C)=O)C(=O)NC2CCN(c3nc(C)cc(C)c3C#N)CC2)c1OC (stereo not given),0,28µM,0,0,0,0
C=CCNC(=O)CSc1ncc2c(n1)-c1c(csc1SC)CC2,0,32µM,0,0[15.4 µM],0,0
CC(C)c1ccc(NC(=O)c2cc3c(s2)-c2ccccc2SC3)cc1,0,0,-,-,-,0
CCN1CCC(N(Cc2cccc(OC)c2)C(=O)Nc2cccc(C)c2C)CC1,0,0,-,-,-,0
COc1ccccc1OCC(=O)N(Cc1ccc(N(C)C)cc1)CC1CCCO1 (stereo not given),0,0,-,-,-,0
COc1cccc(C2/C(=C(/O)c3ccc4c(c3)CC(C)O4)C(=O)C(=O)N2CCCn2ccnc2)c1 (stereo not given),0,-,0,13µM,0,?
O=C(c1cnc(N2CCOCC2)c2ccccc12)N1CCN(c2ccccc2)CC1,0,0,-,-,-,0
CCC(C)NC(=O)CCCc1nnc2n(CC(C)C)c(=O)c3sccc3n12 (stereo not given),0,0,-,-,-,0
CSc1nnc(NC(=O)c2nc(S(=O)(=O)Cc3ccccc3)ncc2Cl)s1,-63,-,32µM,0[15.4 µM],0,0
Nc1ccc(N(c2ccccc2)c2ccc(N)cc2)cc1,0,35µM,0,0,0,0
CCOC(=O)CNc1c(-c2ccc(O)cc2)nc2ccc(Cl)cn12,0,0,?,0,0,0
CCN(CC)c1ccc(C(=O)NCc2ccc3c(c2)CCN3C(C)=O)cc1,0,0,-,-,-,0
CCn1nc([N+](=O)[O-])c(C(C#N)c2nc3cc(C(F)(F)F)ccc3s2)c(Cl)c1=O (stereo not given),?,0,28µM,0,0,0
COc1ccc2c(c1)c(=O)oc1cc(OCC(=O)NC3CCCCC3)ccc12,0,8.9µM,0,?,0,0
COc1ccccc1CC(=O)Nc1ccc(O)cc1C(=O)O,0,18µM,0,?,0,0
Cc1ccc(Nc2sc(C(=O)c3ccc(F)cc3)c(N)c2S(=O)(=O)c2ccc(C)cc2)cc1,0,0,-,-,-,0
CCOC(=O)C1CCN(CC(=O)Nc2cc(C)c3c(=O)oc4ccccc4c3n2)CC1,-,0,-,-,-,0
SMILES,RXFP1 antag,ClpP mod,gsp antag,gsp ag,pAkt inh,RXFP1 ag
CCCCCCCCCC[n+]1ccc(/C=C/c2c[nH]c3ccccc23)cc1,-,0,-,-,-,-
Cc1ccc(-c2cnc(NCc3c(F)cccc3Cl)n2C)cc1,-,0,-,-,-,0
c1ccc(Nc2cccc3ccccc23)cc1,0,0,0,0,0,-
NC(=O)CCCCC1CCSS1 (stereo not given),-100.8,-,-,-,-,-
COc1ccc(-c2cc(C(F)(F)F)nc(SCC(=O)NCc3ccc(OC)c(OC)c3)n2)cc1,-,0,-,-,-,0
O=C(CN1C(=O)COc2ccccc21)NCC1CCCO1 (stereo not given),0,-,0,0,0,0
COc1ccccc1OCC(=O)c1[nH]c(C)c(C(C)=O)c1C,0,0,25.1µM,0,0,0
CCN(CC)C(=O)C1=C(C)N(CCC2=CCCCC2)C(=O)C(CC(=O)NC2CCCC2)C1 (stereo not given),0,0,-,?,0,-
COC(=O)c1cc(Cl)c(NC(=O)/C=C/c2ccc(OC)c(OC)c2)cc1OC,0,28µM,0,0,0,0
CP(=O)(COC(=O)c1ccccc1)COC(=O)c1ccccc1,0,0,0[15.4 µM],0,0,0
CCC(=O)Nc1ccc2c(c1)nc(CCNC(=O)c1ccco1)n2C,0,-,0,0,0,0
N#Cc1c(NC(=O)c2nc3ncccn3n2)sc2c1CCCCC2,0,0,0,0,0,0
CC1(C)C(=O)OC(c2c(F)c(F)c(F)c(F)c2F)C2(CCCCC2)C1=O (stereo not given),0,28µM,0,0,0,0
COc1ccc(CCC(=O)N2CCN(S(=O)(=O)c3ccc(OC)c([N+](=O)[O-])c3)CC2)cc1,0,0,-,0,0,-
O=C(Nc1ccccc1C(=O)NCc1ccco1)NC1CCCCC1,0,20µM,0,0,0,0
Cc1c(C(=O)Nc2cccc(Cl)c2)oc2ccc(S(=O)(=O)N(C)C3CCCCC3)cc12,0,20µM,-,-,-,0
Cc1cccc(S(=O)(=O)Nc2ccc(-c3cn4ccccc4n3)cc2)c1,-,28µM,0,0,0,0
CCOc1ccccc1N1CCN(C/C=C/c2ccc(N(C)C)cc2)CC1,0,28µM,0,0,0,0
CCOC(=O)CCSc1nc(C)c2cc(C)c(C)cc2n1,0,0,0,?,0,0
Oc1c(Br)cc(Br)cc1/C=N/NC(=S)N[C@H]1CC2C=CC1C2 (stereo not given in full),-72,-,0,0[15.4 µM],0,0
O=C(NCC1CCCN(Cc2nccs2)C1)c1cccc2ccccc12 (stereo not given),0,35µM,0,0[15.4 µM],0,0
C=CCn1c(SCC(=O)NC2CCS(=O)(=O)C2)nnc1-c1ccc(Cl)cc1 (stereo not given),0,-,0,0[15.4 µM],0,0
O=C(Cn1nnc(-c2ccccc2NC(=O)c2ccccc2F)n1)NCc1ccco1,0,0,0,0,0,0
Cc1oc2c(CN3CCOCC3)c(O)ccc2c(=O)c1-c1ccccc1,0,28.2µM,0,0,0,0
O=C(Nc1ccc(N2CCN(C(=O)c3ccccc3F)CC2)cc1)c1cncc(Br)c1,-82.2,0,?,0,0,0
SMILES,RXFP1 antag,ClpP mod,gsp antag,gsp ag,pAkt inh,RXFP1 ag
CC1=C(C(N)=O)C(c2cccnc2)n2nc(-c3cccc(C)c3)nc2N1 (stereo not given),0,32µM,0,0,0,0
C=CCn1c(=O)c2ccc(C(=O)NCc3ccccc3)cc2n(Cc2cccc(Cl)c2)c1=O,-,28µM,0,?,0,0
O=c1cc(CN(Cc2ccccc2)Cc2ccccc2)c2ccccc2o1,-,0,-,-,0,-
Cc1ccc2[nH]c3c(c2c1)CCC3=O,0,25µM,0,?,0,0
O=C(Nc1ccc(F)cc1F)Nc1csc2ccccc12,0,11µM,0,0[15.4 µM],0,0
NC(=S)NNC(=O)Nc1ccc(Cl)c(Cl)c1,0,22.4µM,0,0,0,0
COc1ccccc1C1CCN(C(=O)c2ccc(C(C)(C)C)cc2)CC1,-90,0,0,0[15.4 µM],0,0
Cc1ccc(C(C)(C)C)cc1S(=O)(=O)NC(=O)c1ccccc1,0,-,0,0[15.4 µM],0,0
Cc1c(C(=O)N2CCN(c3ccccn3)CC2)oc2c(F)cccc12,0,-,0,0,0,0
